From PubChem BioAssay (NCATS)
Records with an inconclusive call do not appear. Calls of active or inactive are those of the source. The call rests on the fitted dose curve; in most records, active means well fitted curve in the direction sought with a large enough effect; inconclusive means small, poorly fitted or top-dose-only effect, or another doubt; inactive means no such curve, though single readings can be large; an effect the other way counts as inactive or inconclusive.

Columns and labels:
[1] = Quantitative High-Throughput drug screen in 47 multiple myeloma cell lines against the NCATS MIPE library collection: KMM1_JCRB cell viability assay (AID 1918960); further: nearly all actives have a fitted effect of over 30% in size
Outline: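 Here, 48 h treatment with MIPE 4.0 agents at 37 °C preceded an ATP luminescence read. Plating density was 500 cells per well.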

[2] = Quantitative High-Throughput drug screen in 47 multiple myeloma cell lines against the NCATS MIPE library collection: Karpas417_ECACC cell viability assay (AID 1918961); conditions: Karpas417 myeloma viability, CellTiter-Glo ATP luminescence, 48 h; viability (% of DMSO): at 45.8 µM (top of the series)
Outline: (§1)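 We plated 500 myeloma cells per well, pinned in MIPE 4.0 compounds, and incubated for 48 hours at 37C. ATP was then quantified with CellTiter-Glo, with DMSO and media-only wells defining 100% and 0%.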

[3] = Quantitative High-Throughput drug screen in 47 multiple myeloma cell lines against the NCATS MIPE library collection: JIM3_ECACC cell viability assay (AID 1918963; further: nearly all actives have a fitted effect of over 35% in size)
Outline: (§2)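 Primary qHTS used for cherry-picking: cells at 500/well, library compounds for 48 h (37C, 5% CO2), luminescent ATP assay.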

[4] = Quantitative High-Throughput drug screen in 47 multiple myeloma cell lines against the NCATS MIPE library collection: JIM1_ECACC cell viability assay (AID 1918964)
Outline: as §2

[5] = Quantitative High-Throughput drug screen in 47 multiple myeloma cell lines against the NCATS MIPE library collection: Karpas25_ECACC cell viability assay (AID 1918968; further: nearly all actives have a fitted effect of over 35% in size)
Outline: as §2

[6] = Quantitative High-Throughput drug screen in 47 multiple myeloma cell lines against the NCATS MIPE library collection: KMS27_JCRB cell viability assay (AID 1918970); further: nearly all actives have a fitted effect of over 30% in size
Outline: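 Luminescent ATP read-out (CellTiter-Glo, 5 min at room temperature) after 48 h compound exposure of 500 KMS27_JCRB cells per well; DMSO wells define full viability and media-only wells zero.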

[7] = Quantitative High-Throughput drug screen in 47 multiple myeloma cell lines against the NCATS MIPE library collection: KMS12PE_JCRB cell viability assay (AID 1918972); further: nearly all actives have a fitted effect of over 30% in size
Outline: as §1

[8] = Quantitative High-Throughput drug screen in 47 multiple myeloma cell lines against the NCATS MIPE library collection: KMS20_JCRB cell viability assay (AID 1918973); further: nearly all actives have a fitted effect of over 45% in size
Outline: as §2

[9] = Quantitative High-Throughput drug screen in 47 multiple myeloma cell lines against the NCATS MIPE library collection: MOLP8_DSMZ cell viability assay (AID 1918977); further: nearly all actives have a fitted effect of over 45% in size
Outline: (§3)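 Plated at 500 cells per well, myeloma lines received MIPE 4.0 compounds by pin tool. Following 48 h culture at 37 °C, CellTiter-Glo luminescence gave viability relative to DMSO and media-only controls.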

[10] = Quantitative High-Throughput drug screen in 47 multiple myeloma cell lines against the NCATS MIPE library collection: NCIH929_DSMZ cell viability assay (AID 1918978); further: nearly all actives have a fitted effect of over 35% in size
Outline: as §3

[11] = Quantitative High-Throughput drug screen in 47 multiple myeloma cell lines against the NCATS MIPE library collection: OCIMY1_PLB cell viability assay (AID 1918979); further: nearly all actives have a fitted effect of over 35% in size
Outline: as §3

[12] = Quantitative High-Throughput drug screen in 47 multiple myeloma cell lines against the NCATS MIPE library collection: MM1S_ATCC cell viability assay (AID 1918980); further: nearly all actives have a fitted effect of over 45% in size
Outline: as §3

[13] = Quantitative High-Throughput drug screen in 47 multiple myeloma cell lines against the NCATS MIPE library collection: MM1R_ATCC cell viability assay (AID 1918981); further: nearly all actives have a fitted effect of over 35% in size
Outline: as §3

[14] = Quantitative High-Throughput drug screen in 47 multiple myeloma cell lines against the NCATS MIPE library collection: INA6_PLB cell viability assay (AID 1918965; further: nearly all actives have a fitted effect of over 55% in size)
Outline: as §1

[15] = Quantitative High-Throughput drug screen in 47 multiple myeloma cell lines against the NCATS MIPE library collection: JJN3_DSMZ cell viability assay (AID 1918966; further: nearly all actives have a fitted effect of over 50% in size)
Outline: as §2

[16] = Quantitative High-Throughput drug screen in 47 multiple myeloma cell lines against the NCATS MIPE library collection: H1112_PLB cell viability assay (AID 1918967; further: nearly all actives have a fitted effect of over 30% in size)
Outline: as §2

[17] = Quantitative High-Throughput drug screen in 47 multiple myeloma cell lines against the NCATS MIPE library collection: KMS12BM_JCRB cell viability assay (AID 1918971); further: nearly all actives have a fitted effect of over 35% in size
Outline: (§4)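 Myeloma cell lines, 500 cells per well, exposed to MIPE 4.0 library compounds for 48 h at 37C, 5% CO2. Viability from ATP by CellTiter-Glo luminescence; normalised to DMSO (100%) and media-only (0%) wells.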

[18] = Quantitative High-Throughput drug screen in 47 multiple myeloma cell lines against the NCATS MIPE library collection: KHM11_PLB cell viability assay (AID 1918962); further: nearly all actives have a fitted effect of over 35% in size
Outline: as §2

[19] = Quantitative High-Throughput drug screen in 47 multiple myeloma cell lines against the NCATS MIPE library collection: KMS26_JCRB cell viability assay (AID 1918975); further: nearly all actives have a fitted effect of over 45% in size
Outline: as §4

[20] = Quantitative High-Throughput drug screen in 47 multiple myeloma cell lines against the NCATS MIPE library collection: MMM1_PLB cell viability assay (AID 1918976); further: nearly all actives have a fitted effect of over 35% in size
Outline: as §3
Potency means the concentration at half of the fitted maximal effect.

Row | Structure (SMILES) | Potency [1] | Potency [2] | Potency [3] | Potency [4] | Potency [5] | Potency [6] | Potency [7] | Potency [8] | Potency [9] | Potency [10] | Potency [11] | Potency [12] | Potency [13] | Potency [14] | Potency [15] | Potency [16] | Potency [17] | Potency [18] | Potency [19] | Potency [20]
1 | NC(=O)c1cccnc1 | inactive | inactive | inactive | inactive | inactive | 0.003 µM (active) | inactive | inactive | inactive | inactive | inactive | inactive | inactive |  |  |  |  |  |  | 
2 | CCOC(=O)c1ccc(OC(=O)CCCCCN=C(N)N)cc1 | inactive | inactive |  | inactive | inactive |  | inactive |  | inactive | inactive | inactive |  |  | inactive | inactive | inactive | inactive |  |  | 
3 | CCC(C)(C)c1ccc(CC(C)CN2C[C@@H](C)O[C@@H](C)C2)cc1 (some centres not stated) | inactive | inactive |  | inactive |  |  | inactive |  |  | inactive |  |  |  |  |  |  |  |  |  | 
4 | COC(c1ccccc1)(c1ccccc1)[C@H](Oc1nc(C)cc(C)n1)C(=O)O | inactive | inactive | inactive | inactive |  | inactive | inactive |  |  | inactive | inactive |  |  |  |  | inactive |  | inactive | inactive | 
5 | C1CCC(C(CC2CCCCN2)C2CCCCC2)CC1 (configuration not stated) | 14.8 µM (active) | 18.7 µM (active) | 18.7 µM (active) | 20.9 µM (active) | 8.33 µM (active) | 10.5 µM (active) | 8.33 µM (active) |  | 16.6 µM (active) | 20.9 µM (active) |  | 6.62 µM (active) | 9.35 µM (active) | 9.35 µM (active) | 20.9 µM (active) |  | 9.35 µM (active) | 11.8 µM (active) | 16.6 µM (active) | 
6 | COc1cc(NCc2ccc3nc(N)nc(N)c3c2C)cc(OC)c1OC | 1.18 µM (active) | 4.18 µM (active) | 0.418 µM (active) | 2.96 µM (active) | 4.18 µM (active) | 0.59 µM (active) | 0.935 µM (active) |  | 5.26 µM (active) | 3.72 µM (active) | 13.2 µM (active) | 8.33 µM (active) | 7.43 µM (active) | 1.32 µM (active) | 3.72 µM (active) |  | 13.2 µM (active) | 8.33 µM (active) | 5.9 µM (active) | 
7 | C[C@@H](CN1CC(=O)NC(=O)C1)N1CC(=O)NC(=O)C1 | inactive | 0.0526 µM (active) | inactive | inactive | 9.35 µM (active) | 3.72 µM (active) |  |  |  | 16.6 µM (active) |  | 3.32 µM (active) |  | 10.5 µM (active) | inactive | 16.6 µM (active) |  |  | inactive | 
8 | CCN(CC)CCn1c(=O)c(Cc2ccc(OC)cc2)nc2ccccc21 | inactive | inactive | inactive | inactive |  | 10.5 µM (active) |  |  |  | inactive | inactive | inactive | inactive |  |  |  | inactive |  | inactive | 
9 | COc1ccc2cc3[n+](cc2c1OC)CCc1cc2c(cc1-3)OCO2 | 10.5 µM (active) | 9.35 µM (active) |  | 16.6 µM (active) | 2.64 µM (active) | 16.6 µM (active) | 16.6 µM (active) |  | 14.8 µM (active) |  |  | 14.8 µM (active) |  | 6.62 µM (active) | 11.8 µM (active) |  | 6.62 µM (active) | 8.33 µM (active) | 5.9 µM (active) | 
10 | COc1cc([C@@H]2c3cc4c(cc3[C@H](O)[C@H]3COC(=O)[C@H]23)OCO4)cc(OC)c1OC | 0.001 µM (active) | inactive | inactive | inactive | inactive | inactive |  |  |  | inactive |  | inactive |  | inactive | inactive |  |  | inactive |  | 
11 | CC(C)NCC(O)c1ccc(NS(C)(=O)=O)cc1 (configuration not stated) | inactive | inactive | inactive |  |  | inactive | inactive | inactive |  | inactive | inactive | 7.43 µM (active) |  |  |  | inactive | inactive | inactive |  | 
12 | Cc1noc(NS(=O)(=O)c2ccc(N)cc2)c1C | inactive | inactive | inactive |  | inactive | inactive | inactive |  |  | inactive |  |  |  | inactive |  | inactive |  |  | inactive | 
13 | CC(=O)Oc1ccccc1C(=O)Nc1ncc([N+](=O)[O-])s1 | 8.55 µM (active) | 13.6 µM (active) | 17.1 µM (active) | 27 µM (active) | 8.55 µM (active) | 12.1 µM (active) |  | 8.55 µM (active) | 34 µM (active) | 19.1 µM (active) |  | 21.5 µM (active) |  | 17.1 µM (active) | 30.3 µM (active) | 21.5 µM (active) | 24.1 µM (active) | 21.5 µM (active) | 15.2 µM (active) | 10.8 µM (active)
14 | COc1cc2nc(N3CCCN(C)CC3)nc(NC3CCN(Cc4ccccc4)CC3)c2cc1OC | 7.43 µM (active) | 2.35 µM (active) | 9.35 µM (active) | 7.43 µM (active) |  | 4.18 µM (active) |  |  | 4.69 µM (active) | 2.64 µM (active) | 5.9 µM (active) | 2.64 µM (active) | 4.18 µM (active) | 2.35 µM (active) | 16.6 µM (active) | 5.9 µM (active) | 14.8 µM (active) | 2.35 µM (active) | 5.26 µM (active) | 5.26 µM (active)
